{
  "source": "paper PMC4336329",
  "about": "(PLoS ONE, 2015)",
  "note": "Screen size: about 310,000 compounds; about 2,200 (0.71%) showed an effect of 50% or more. Effects have a minus sign here. Only a selection was taken, and strong results are over-represented in it overall.",
  "data": [
    {"biological_target": "human ether-à-go-go-related gene (hERG) potassium channel (human, UniProt Q12809)", "sequence (Q12809 whole entry, looked up)": "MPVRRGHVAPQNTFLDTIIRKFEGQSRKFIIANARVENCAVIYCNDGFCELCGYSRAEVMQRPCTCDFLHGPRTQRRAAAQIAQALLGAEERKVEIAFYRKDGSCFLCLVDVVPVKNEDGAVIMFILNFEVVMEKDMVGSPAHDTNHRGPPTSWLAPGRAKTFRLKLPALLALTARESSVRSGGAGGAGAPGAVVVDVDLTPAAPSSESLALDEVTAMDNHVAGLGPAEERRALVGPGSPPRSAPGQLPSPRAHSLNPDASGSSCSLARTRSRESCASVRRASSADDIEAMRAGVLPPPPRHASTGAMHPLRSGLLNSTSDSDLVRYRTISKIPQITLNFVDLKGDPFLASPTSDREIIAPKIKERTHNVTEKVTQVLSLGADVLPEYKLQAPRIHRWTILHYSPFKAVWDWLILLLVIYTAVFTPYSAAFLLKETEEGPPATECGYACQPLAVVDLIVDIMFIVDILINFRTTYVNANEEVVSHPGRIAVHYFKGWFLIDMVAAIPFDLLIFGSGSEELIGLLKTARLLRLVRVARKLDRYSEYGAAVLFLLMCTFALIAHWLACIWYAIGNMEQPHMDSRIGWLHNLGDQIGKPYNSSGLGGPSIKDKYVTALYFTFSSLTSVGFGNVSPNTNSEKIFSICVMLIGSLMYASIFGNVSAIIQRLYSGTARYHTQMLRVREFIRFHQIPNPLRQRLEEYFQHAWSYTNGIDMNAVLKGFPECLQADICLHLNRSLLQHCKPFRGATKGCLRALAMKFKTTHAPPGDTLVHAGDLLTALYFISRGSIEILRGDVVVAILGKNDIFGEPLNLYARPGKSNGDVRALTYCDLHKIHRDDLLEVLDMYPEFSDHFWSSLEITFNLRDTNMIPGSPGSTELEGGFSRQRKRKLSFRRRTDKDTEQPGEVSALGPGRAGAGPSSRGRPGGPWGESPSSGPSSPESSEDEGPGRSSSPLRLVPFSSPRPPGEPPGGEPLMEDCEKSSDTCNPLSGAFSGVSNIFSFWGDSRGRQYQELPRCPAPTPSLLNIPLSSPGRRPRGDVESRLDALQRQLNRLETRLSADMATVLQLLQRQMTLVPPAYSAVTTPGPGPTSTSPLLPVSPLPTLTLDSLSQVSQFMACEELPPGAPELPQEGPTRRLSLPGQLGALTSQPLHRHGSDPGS", "assay": "primary screen, population patch clamp on CHO cells stably expressing hERG; higher = less effect of the substance", "units": {"hERG current change (%, negative = inhibition) at 1uM": "%"}, "values": [
      {"smiles": "CC(=O)c1cccc(-n2nnnc2SCC(=O)Nc2cc(C)on2)c1", "hERG current change (%, negative = inhibition) at 1uM": 12.1},
      {"smiles": "O=C(COC(=O)CCCOc1ccc(Cl)cc1Cl)NCc1ccccc1", "hERG current change (%, negative = inhibition) at 1uM": 1.55},
      {"smiles": "CCN(Cc1ccncc1)C(=O)c1cc(COc2ccc(C)c(C)c2)on1", "hERG current change (%, negative = inhibition) at 1uM": -5.56},
      {"smiles": "CC[n+]1ccccc1/C=C/Nc1ccccc1.[I-]", "hERG current change (%, negative = inhibition) at 1uM": -5.67},
      {"smiles": "COc1ccc(CCNc2c3ccccc3nc3ccccc23)cc1OC.Cl", "hERG current change (%, negative = inhibition) at 1uM": -59.8},
      {"smiles": "COc1ccc(CC2(CO)CCN(C(C)COc3ccccc3)CC2)cc1", "note": "(stereo not shown)", "hERG current change (%, negative = inhibition) at 1uM": -68.4},
      {"smiles": "CCOC(=O)C1(Cc2cccc(F)c2)CCN(Cc2cnn(CC)c2)CC1", "hERG current change (%, negative = inhibition) at 1uM": -4.74},
      {"smiles": "OCCC1CN(Cc2cccc3nonc23)CCN1Cc1ccsc1", "note": "(stereo not shown)", "hERG current change (%, negative = inhibition) at 1uM": -15.7},
      {"smiles": "COC(=O)C1C(O)CCC2CN3CCc4c([nH]c5ccccc45)C3CC21", "note": "(stereo not shown)", "hERG current change (%, negative = inhibition) at 1uM": 1.1},
      {"smiles": "COc1ccc(CCN(C)CC(O)COc2c(C)ccc(C)c2C)cc1OC", "note": "(stereo not shown)", "hERG current change (%, negative = inhibition) at 1uM": -68.7},
      {"smiles": "Cc1cccc(NC(=O)CCN2CCN(C)CC2)c1.Cl", "hERG current change (%, negative = inhibition) at 1uM": 14.1},
      {"smiles": "COc1ccc(C(=O)C2CCCN(Cc3cccn3-c3ccccn3)C2)c(C)c1", "note": "(stereo not shown)", "hERG current change (%, negative = inhibition) at 1uM": -84.8},
      {"smiles": "CC(=O)Nc1cccc(NC(=O)CSc2ncc(C(=O)Nc3ccc(F)cc3)c(=O)n2C)c1", "hERG current change (%, negative = inhibition) at 1uM": -3.89},
      {"smiles": "COc1cccc(C(=O)N(C)CC2CCN(CCc3cccc(C(F)(F)F)c3)CC2)c1", "hERG current change (%, negative = inhibition) at 1uM": -70.3},
      {"smiles": "Cc1cccn2c(=O)c3cc(C(=O)NCCCn4ccnc4)n(C)c3nc12", "hERG current change (%, negative = inhibition) at 1uM": 2.55},
      {"smiles": "CCCCn1c(SCC(=O)N2CCOCC2)nc2ccccc2c1=O", "hERG current change (%, negative = inhibition) at 1uM": -39.4},
      {"smiles": "Cc1nn2cc(-c3ccc(Cl)cc3)cnc2c1Cl", "hERG current change (%, negative = inhibition) at 1uM": 13.1},
      {"smiles": "O=C(NC1CC1)c1ccc2snnc2c1", "hERG current change (%, negative = inhibition) at 1uM": 6.14},
      {"smiles": "COc1ccc(-c2nc3cc(C)ccn3c2NCC2CCCO2)cc1OC.Cl", "note": "(stereo not shown)", "hERG current change (%, negative = inhibition) at 1uM": -55.3},
      {"smiles": "O=C(Nc1ccc(Nc2ccccc2)cc1)C(Cl)(Cl)Cl", "hERG current change (%, negative = inhibition) at 1uM": 7.95},
      {"smiles": "CCOC(=O)c1sc(NC(=S)NC(=O)c2cccc(Cl)c2)c(C(=O)OCC)c1C", "hERG current change (%, negative = inhibition) at 1uM": 1.03},
      {"smiles": "CCCCOC(=O)c1ccc(OC(=O)c2cccnc2)cc1", "hERG current change (%, negative = inhibition) at 1uM": 5.73},
      {"smiles": "Cc1cccc(NS(=O)(=O)c2ccc(C(=O)NCC(C)(C)N3CCOCC3)cc2)c1C", "hERG current change (%, negative = inhibition) at 1uM": -6.55},
      {"smiles": "CCN(CC)CCCNC(=O)c1nn(-c2ccc(OC)cc2OC)c(=O)c2ccccc12", "hERG current change (%, negative = inhibition) at 1uM": 8.97},
      {"smiles": "Cc1cc(-c2nn(-c3ccccc3F)cc2CN2CCC(O)CC2)c(C)s1", "hERG current change (%, negative = inhibition) at 1uM": -0.852},
      {"smiles": "COc1cc(C2CC(=O)Nc3cc(C)c(C)cc32)cc(OC)c1OC", "note": "(stereo not shown)", "hERG current change (%, negative = inhibition) at 1uM": 14.3},
      {"smiles": "CCOC(=O)C1CCCN(CCCc2ccccc2)C1", "note": "(stereo not shown)", "hERG current change (%, negative = inhibition) at 1uM": -2.62},
      {"smiles": "Cc1ccc(NC(=O)C(C)Sc2nnc(-c3cccnc3)o2)cc1", "note": "(stereo not shown)", "hERG current change (%, negative = inhibition) at 1uM": 14},
      {"smiles": "Cc1ccc2nsnc2c1NC(=O)c1cccnc1Cl", "hERG current change (%, negative = inhibition) at 1uM": 15.1},
      {"smiles": "COc1ccccc1OCC(=O)Nc1ccccc1C(=O)N1CCCC1", "hERG current change (%, negative = inhibition) at 1uM": 5.81},
      {"smiles": "O=C(C1=NN[C@@H]2C(=O)N(c3cccc(F)c3)C(=O)[C@H]12)c1ccc2ccccc2n1", "hERG current change (%, negative = inhibition) at 1uM": 6.85},
      {"smiles": "CCCc1nc(NC(C)=O)c(C#N)c(-c2ccco2)c1CC", "hERG current change (%, negative = inhibition) at 1uM": 0.0807},
      {"smiles": "CCN1CCN(c2ccc(S(=O)(=O)N3CCCCC3)cc2NC(=O)c2ccc([N+](=O)[O-])s2)CC1", "hERG current change (%, negative = inhibition) at 1uM": -13.8},
      {"smiles": "COc1ccc(CN(C)CC(O)COC(c2ccccc2)c2ccccc2)c(OC)c1OC", "note": "(stereo not shown)", "hERG current change (%, negative = inhibition) at 1uM": -43.6},
      {"smiles": "COc1ccc(CCC(=O)N2CCN(c3ccc([N+](=O)[O-])cc3)CC2)cc1OC", "hERG current change (%, negative = inhibition) at 1uM": -76.1},
      {"smiles": "COCCNc1nc(CSc2ccccc2)nc2sc(C)c(C)c12", "hERG current change (%, negative = inhibition) at 1uM": 11.8},
      {"smiles": "CCOc1ccc(CN2CCN(Cc3nc(C(C)C)cs3)CC2CCO)cc1", "note": "(stereo not shown)", "hERG current change (%, negative = inhibition) at 1uM": -85.5},
      {"smiles": "Cl.O=S(=O)(c1ccccc1)N(CC(O)CN1CCCCC1)c1ccccc1", "note": "(stereo not shown)", "hERG current change (%, negative = inhibition) at 1uM": -21},
      {"smiles": "C=CCS/C(N)=N\\N=C\\c1c(O)ccc2ccccc12", "hERG current change (%, negative = inhibition) at 1uM": 13.3},
      {"smiles": "N/C(Cc1ccc([N+](=O)[O-])cc1)=N\\OC(=O)c1ccc(Br)cc1", "hERG current change (%, negative = inhibition) at 1uM": -3.44},
      {"smiles": "F[B-](F)(F)F.OCC[NH+]=c1cc(-c2ccccc2)oc2ccc(Cl)cc12", "hERG current change (%, negative = inhibition) at 1uM": -71.1},
      {"smiles": "Cl.Clc1ccc(CN2C3=NCCCN3c3ccccc32)c(Cl)c1", "hERG current change (%, negative = inhibition) at 1uM": -28.2},
      {"smiles": "CN(C/C=C/c1ccccc1[N+](=O)[O-])Cc1ccccc1", "hERG current change (%, negative = inhibition) at 1uM": -8.37}
    ]}
  ]
}
